Assay results taken from PubChem BioAssay AID1159580 (chemical genetic matrix, 2015).
The whole screen tested about 5,500 compounds, of which about 2,000 (36%) were called active. Not shown: some 18% with an inconclusive outcome. Cut-off read from the data, not from the text of the source: active = normalized growth mostly below about 0.91 (no sharp cut-off); inconclusive = no clear call, values can overlap the other calls; inactive = mostly above about 0.92. The list shows a part of the results.

Assay: chemical genetic growth profiling, strain panel (AID 1159580);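 note: tested at 20 µM; growth read once vehicle control cultures reached saturation at 30 °C; 1 = growth at the plate median or of vehicle wells; lower values mean less growth of the strain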
Details: growth OD
[1] = S. cerevisiae deletion strains, locus YAL040C, strain CLN3, hits give low values
[2] = S. cerevisiae deletion strains, locus YER002W, strain NOP16, hits give low values
[3] = S. cerevisiae deletion strains, locus YGR078C, strain PAC10, hits give low values
[4] = S. cerevisiae deletion strains, locus YGR229C, strain SMI1, hits give low values
[5] = S. cerevisiae deletion strains, locus YMR263W, strain SAP30, hits give low values
[6] = S. cerevisiae deletion strains, locus YNL128W, strain TEP1, hits give low values
[7] = S. cerevisiae deletion strains, locus YNL153C, strain GIM3, hits give low values
[8] = S. cerevisiae deletion strains, locus YNL175C, strain NOP13, hits give low values
[9] = S. cerevisiae deletion strains, locus YNL197C, strain WHI3, hits give low values
[10] = S. cerevisiae deletion strains, locus YNL224C, strain SQS1, hits give low values
[11] = S. cerevisiae deletion strains, locus YNL322C, strain KRE1, hits give low values
[12] = S. cerevisiae deletion strains, locus YOR083W, strain WHI5 (second series), hits give low values
[13] = S. cerevisiae deletion strains, locus YCL061C, strain MRC1 (second series), hits give low values
[14] = S. cerevisiae deletion strains, locus YDR363W, strain ESC2, hits give low values
[15] = S. cerevisiae deletion strains, locus YMR307W, strain GAS1, hits give low values
[16] = S. cerevisiae deletion strains, locus YPL055C, strain LGE1, hits give low values
[17] = S. cerevisiae deletion strains, locus YPL241C, strain CIN2, hits give low values
[18] = S. cerevisiae deletion strains, locus YAL013W, strain DEP1, hits give low values
[19] = S. cerevisiae deletion strains, locus YDR150W, strain NUM1, hits give low values
[20] = S. cerevisiae deletion strains, locus YJR075W, strain HOC1, hits give low values
[21] = S. cerevisiae deletion strains, locus YDL101C, strain DUN1, hits give low values
[22] = S. cerevisiae deletion strains, locus YHR030C, strain SLT2, hits give low values

Measured: normalized growth

NC(N)=NCCC[C@H](N)C(=O)O
inactive: [1] 1.09 | [2] 1.01 | [3] 0.987 | [4] 0.98 | [5] 1.01 | [6] 0.986 | [7] 1.01 | [8] 0.981 | [9] 0.989 | [10] 0.999 | [11] 0.984 | [12] 0.975

CCCCC#Cc1nc(N)c2ncn([C@@H]3O[C@H](C(=O)NCC)[C@@H](O)[C@H]3O)c2n1
inactive: [1] 0.949 | [13] 0.996 | [14] 1 | [2] 1 | [5] 0.996 | [15] 1.01 | [7] 1.19 | [8] 0.98 | [9] 0.982 | [10] 1.01 | [12] 0.982 | [16] 0.991 | [17] 0.994

COc1nc(C)nc(Cl)c1NC1=NCCN1
inactive: [18] 1.01 | [1] 0.999 | [13] 0.999 | [19] 0.996 | [14] 1.01 | [2] 0.987 | [4] 1.01 | [20] 0.99 | [5] 0.998 | [15] 1.01 | [6] 1.01 | [8] 1 | [9] 1 | [10] 1.01 | [12] 1.01 | [16] 0.998 | [17] 0.997

Cc1c(C(=S)Nc2ccccc2)sc2ccccc12
active: [22] 0.809
inactive: S. cerevisiae deletion strains, locus YAR019C, strain CDC15, hits give low values 0.943 | S. cerevisiae deletion strains, locus YBL105C, strain PKC1, hits give low values 0.958 | S. cerevisiae deletion strains, locus YBR135W, strain CKS1, hits give low values 0.935 | S. cerevisiae deletion strains, locus YBR136W, strain MEC1, hits give low values 0.947 | S. cerevisiae deletion strains, locus YBR160W, strain CDC28, hits give low values 0.948 | S. cerevisiae deletion strains, locus YDL017W, strain CDC7, hits give low values 0.964 | S. cerevisiae deletion strains, locus YDL028C, strain MPS1, hits give low values 0.953 | [21] 0.961 | S. cerevisiae deletion strains, locus YDL108W, strain KIN28, hits give low values 0.946 | S. cerevisiae deletion strains, locus YDL132W, strain cdc53, hits give low values 0.967 | S. cerevisiae deletion strains, locus YDL214C, strain PRR2, hits give low values 0.881 | S. cerevisiae deletion strains, locus YDR052C, strain DBF4, hits give low values 0.959 | S. cerevisiae deletion strains, locus YDR054C, strain cdc34, hits give low values 0.938 | S. cerevisiae deletion strains, locus YDR226W, strain ADK1, hits give low values 0.941 | S. cerevisiae deletion strains, locus YDR477W, strain SNF1, hits give low values 0.887 | S. cerevisiae deletion strains, locus YER123W, strain YCK3, hits give low values 0.882 | S. cerevisiae deletion strains, locus YER133W, strain GLC7, hits give low values 0.865 | S. cerevisiae deletion strains, locus YFL009W, strain cdc4, hits give low values 0.943 | S. cerevisiae deletion strains, locus YFL029C, strain CAK1, hits give low values 0.941 | S. cerevisiae deletion strains, locus YFR003C, strain YPI1, hits give low values 0.949 | S. cerevisiae deletion strains, locus YFR019W, strain FAB1, hits give low values 0.948 | S. cerevisiae deletion strains, locus YFR028C, strain CDC14, hits give low values 0.969 | S. cerevisiae deletion strains, locus YGR040W, strain KSS1, hits give low values 0.867 | S. cerevisiae deletion strains, locus YGR052W, strain FMP48, hits give low values 0.968 | S. cerevisiae deletion strains, locus YGR092W, strain DBF2, hits give low values 0.728 | S. cerevisiae deletion strains, locus YHR079C, strain IRE1, hits give low values 0.816 | S. cerevisiae deletion strains, locus YHR082C, strain KSP1, hits give low values 0.863 | S. cerevisiae deletion strains, locus YHR205W, strain SCH9, hits give low values 0.861 | S. cerevisiae deletion strains, locus YIL147C, strain SLN1, hits give low values 0.951 | S. cerevisiae deletion strains, locus YJL095W, strain BCK1, hits give low values 0.886 | S. cerevisiae deletion strains, locus YJL128C, strain PBS2, hits give low values 0.95 | S. cerevisiae deletion strains, locus YJL157C, strain FAR1, hits give low values 0.863 | S. cerevisiae deletion strains, locus YJR016C, strain ILV3, hits give low values 0.946 | S. cerevisiae deletion strains, locus YJR066W, strain TOR1 (second series), hits give low values 0.818 | S. cerevisiae deletion strains, locus YJR066W, strain TOR1, hits give low values 0.899 | S. cerevisiae deletion strains, locus YKL048C, strain ELM1, hits give low values 0.933 | S. cerevisiae deletion strains, locus YKL067W, strain YNK1, hits give low values 0.884 | S. cerevisiae deletion strains, locus YKL101W, strain HSL1, hits give low values 0.917 | S. cerevisiae deletion strains, locus YKL193C, strain SDS22, hits give low values 0.94 | S. cerevisiae deletion strains, locus YKL203C, strain TOR2, hits give low values 0.925 | S. cerevisiae deletion strains, locus YLR113W, strain HOG1, hits give low values 0.915 | S. cerevisiae deletion strains, locus YLR133W, strain CKI1, hits give low values 0.888 | S. cerevisiae deletion strains, locus YLR403W, strain SFP1, hits give low values 0.81 | S. cerevisiae deletion strains, locus YML070W, strain DAK1, hits give low values 0.865 | S. cerevisiae deletion strains, locus YMR001C, strain CDC5, hits give low values 0.938 | S. cerevisiae deletion strains, locus YMR205C, strain PFK2 (second series), hits give low values 0.879 | S. cerevisiae deletion strains, locus YMR277W, strain FCP1, hits give low values 0.939 | S. cerevisiae deletion strains, locus YNL006W, strain LST8, hits give low values 0.951 | S. cerevisiae deletion strains, locus YNL020C, strain ARK1, hits give low values 0.875 | S. cerevisiae deletion strains, locus YNL161W, strain CBK1, hits give low values 0.954 | S. cerevisiae deletion strains, locus YNL183C, strain NPR1, hits give low values 0.863 | S. cerevisiae deletion strains, locus YNL207W, strain RIO2, hits give low values 0.946 | S. cerevisiae deletion strains, locus YNL222W, strain SSU72, hits give low values 0.941 | S. cerevisiae deletion strains, locus YNL307C, strain MCK1 (second series), hits give low values 0.842 | S. cerevisiae deletion strains, locus YOL078W, strain AVO1, hits give low values 0.934 | S. cerevisiae deletion strains, locus YOL136C, strain PFK27, hits give low values 0.859 | S. cerevisiae deletion strains, locus YOR061W, strain CKA2, hits give low values 0.854 | S. cerevisiae deletion strains, locus YOR119C, strain RIO1, hits give low values 0.965 | S. cerevisiae deletion strains, locus YOR231W, strain MKK1, hits give low values 0.879 | S. cerevisiae deletion strains, locus YOR329C, strain SCD5, hits give low values 0.958 | S. cerevisiae deletion strains, locus YPL031C, strain PHO85, hits give low values 0.862 | S. cerevisiae deletion strains, locus YPL153C, strain RAD53, hits give low values 0.847 | S. cerevisiae deletion strains, locus YPL204W, strain HRR25, hits give low values 0.828 | S. cerevisiae deletion strains, locus YPL209C, strain IPL1, hits give low values 0.95 | S. cerevisiae deletion strains, locus YPL256C, strain CLN2, hits give low values 0.899 | S. cerevisiae deletion strains, locus YPR025C, strain CCL1, hits give low values 0.945 | S. cerevisiae deletion strains, locus YPR106W, strain ISR1, hits give low values 0.951 | S. cerevisiae deletion strains, locus YPR111W, strain DBF20, hits give low values 0.99 | S. cerevisiae deletion strains, strain NNK1, hits give low values 0.949 | S. cerevisiae deletion strains, strain TSCII, hits give low values 0.941

CC(=O)c1cnn(-c2ccccc2)c1C
inactive: [18] 0.979 | S. cerevisiae deletion strains, locus YBR229C, strain ROT2, hits give low values 0.984 | S. cerevisiae deletion strains, locus YCL061C, strain MRC1, hits give low values 0.992 | [21] 0.985 | S. cerevisiae deletion strains, locus YDL134C, strain PPH21, hits give low values 1.01 | [19] 0.925 | S. cerevisiae deletion strains, locus YEL061C, strain CIN8, hits give low values 1 | [3] 0.995 | [22] 0.945 | S. cerevisiae deletion strains, locus YHR087W, strain rtc3, hits give low values 0.99 | S. cerevisiae deletion strains, locus YJR043C, strain POL32, hits give low values 0.994 | [20] 1 | S. cerevisiae deletion strains, locus YLR039C, strain RIC1, hits give low values 1 | S. cerevisiae deletion strains, locus YLR058C, strain SHM2 (second series), hits give low values 0.998 | S. cerevisiae deletion strains, locus YLR085C, strain ARP6, hits give low values 0.963 | S. cerevisiae deletion strains, locus YLR262C, strain YPT6, hits give low values 1.01 | S. cerevisiae deletion strains, locus YML094W, strain GIM5, hits give low values 0.948 | S. cerevisiae deletion strains, locus YMR219W, strain ESC1, hits give low values 0.997 | [5] 0.922 | [15] 0.957 | [7] 0.981 | S. cerevisiae deletion strains, locus YNL298W, strain CLA4 (second series), hits give low values 1 | [11] 0.997 | S. cerevisiae deletion strains, locus YNR030W, strain Alg12, hits give low values 1 | S. cerevisiae deletion strains, locus YOL006C, strain TOP1, hits give low values 0.983 | [16] 0.848 | [17] 0.984 | S. cerevisiae deletion strains, locus YPR135W, strain CTF4, hits give low values 0.944 | S. cerevisiae strains, strain wild type, hits give low values 0.997
